Most compounds without a hit are left out; they make up all but 3.5% or so of the library.
MITF primary: MITF inhibitors, primary screen, biochemical, AlphaScreen, human. Microphthalmia-associated transcription factor (Homo sapiens), O75030. AlphaScreen MITF homodimerization, bead proximity signal. inhibition, % at 2.6 µM. hit rate 0.91% among 650,000. AID 1259374, 2018; in the data active = inhibition above about 50%;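 note: 0% = vehicle wells with protein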
FBW7 act: FBW7 E3 ligase activators, primary screen, biochemical, AlphaScreen, human | F-box/WD repeat-containing protein 7 (Homo sapiens), Q969H0 | AlphaScreen FBW7–phospho-cyclin E peptide binding, activator screen | normalized activity (activation), % at 26.1 µM | hit rate 0.13% among 650,000 | AID 1259310, 2017; in the data active = normalized activity above about 1.9%;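 note: purified mutant Fbw7 with reduced substrate affinity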
Target sequence (Q969H0 whole entry, looked up): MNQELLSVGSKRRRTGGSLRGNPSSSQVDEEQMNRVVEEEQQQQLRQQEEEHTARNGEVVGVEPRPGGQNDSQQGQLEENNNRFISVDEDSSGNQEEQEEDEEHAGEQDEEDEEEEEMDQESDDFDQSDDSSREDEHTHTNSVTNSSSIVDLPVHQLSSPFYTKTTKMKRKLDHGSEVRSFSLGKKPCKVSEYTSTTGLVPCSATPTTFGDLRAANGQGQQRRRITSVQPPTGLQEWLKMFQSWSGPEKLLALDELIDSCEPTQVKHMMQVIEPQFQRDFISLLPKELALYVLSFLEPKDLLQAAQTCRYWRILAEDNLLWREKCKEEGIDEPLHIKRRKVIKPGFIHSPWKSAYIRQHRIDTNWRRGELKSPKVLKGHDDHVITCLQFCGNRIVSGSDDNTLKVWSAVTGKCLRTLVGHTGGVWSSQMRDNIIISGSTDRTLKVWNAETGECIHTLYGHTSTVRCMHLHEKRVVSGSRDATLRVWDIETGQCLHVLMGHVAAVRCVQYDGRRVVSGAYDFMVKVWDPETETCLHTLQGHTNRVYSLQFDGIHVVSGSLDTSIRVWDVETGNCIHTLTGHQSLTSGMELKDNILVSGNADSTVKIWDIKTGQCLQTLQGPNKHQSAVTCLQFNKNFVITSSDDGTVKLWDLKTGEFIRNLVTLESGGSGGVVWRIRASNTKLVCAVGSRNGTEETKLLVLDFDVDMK
TEAD-YAP inh: TEAD-YAP interaction inhibition, primary screen, TEAD-YAP interaction inhibitor project, luminescence, HEK-TIYL cells. inhibition, % at 9.12 µM. AID 1259422, 2018. TEAD-Gal4/YAP UAS-luciferase luminescence. hit rate 1.4% among 640,000; in the data active = inhibition above about 32%;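 note: 0% = median of test compound wells and 100% = reference inhibitor wells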
GPR151 ag: activators of human GPR151, primary screen, cell-based, PathHunter beta-arrestin, luminescence. G-protein coupled receptor 151 (Homo sapiens), Q8TDV0. PathHunter beta-arrestin GPR151 cells. activation, % at 11.2 µM. hit rate 1% among 650,000. AID 1508602, 2020; in the data active = activation above about 4.9%;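 note: 0% = median of compound wells and 100% = cells with positive control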
* = called active by the depositor.

SMILES | MITF primary | FBW7 act | TEAD-YAP inh | GPR151 ag
CCC(=O)c1ccccc1OCCCCN1CCN(C)CC1 | -20 | 0 | 8 | 0
NC(=O)c1ccc(N2CCN(S(=O)(=O)c3ccc4ccccc4c3)CC2)c([N+](=O)[O-])c1 | 4 | 0 | 45* | 3
O=C(CSc1ncn[nH]1)Nc1ccc(-c2nc3ccccc3s2)cc1 | 17 | 1 | 53* | 4
CCOC(=O)C1=C(CSc2nc(-c3cccs3)ccc2C#N)OC(N)=C(C#N)C1c1ccccc1I (configuration not stated) | 9 | 0 | -15 | -2
COc1ccc(OC)c(NC(=O)C2CCCN2C(=O)Nc2ccc(F)cc2F)c1 (configuration not stated) | 11 | 0 | 11 | 0
CC(Nc1cccc2ccccc12)C(=O)N/N=C/c1ccc(O)cc1 (configuration not stated) | 8 | 0 | 34* | 0
CSc1nnc2c(n1)OC(c1ccccc1C)Nc1ccccc1-2 (configuration not stated) | 1 | 0 | -3 | 1
Cc1ccc2nc(-c3ccc(Br)c(N)c3)oc2c1 | 20 | 1 | 70* | -2
O=C(C1CC12CCN(Cc1nccs1)CC2)N1CCc2ccccc2C1 (configuration not stated) | -4 | 0 | 2 | 1
CC1CN(CCOc2ccc(Cl)cc2Br)CC(C)O1 (configuration not stated) | 39 | 0 | 0 | 0
O=C1OC(Nc2nc3ccccc3s2)c2ccccc21 (configuration not stated) | 10 | 2.0* | -4 | -1
Cc1c(Cl)sn(-c2ccc(Cl)cc2)c1=O | -2 | 0 | 40* | 2
COc1ccccc1-n1c(SCC(=O)Nc2nccs2)nnc1-c1ccncc1 | 10 | 0 | 62* | -2
COCCNC(=O)C(OC(=O)c1ccco1)c1ccccc1OC (configuration not stated) | 9 | 1.9* | 14 | -1
CCC(=O)N(/C=C1\Sc2ccccc2C1=O)c1ccccc1OC | -2 | 0 | 83* | 1
Cc1ccc(/C=C2/SC(=O)NC2=S)o1 | 76* | 0 | -5 | 1
O=C(Nc1ccc([N+](=O)[O-])cc1)c1cccc(S(=O)(=O)Nc2cccc(F)c2)c1 | -11 | 0 | 33* | 0
O=C(Nc1ccc(O)c(-c2nc3ccccc3s2)c1)c1ccccc1Oc1ccccc1 | -7 | 0 | -1 | 1
COC(=O)c1ccc(C2Nc3ccc4ncccc4c3C3=C2C(=O)CCC3)cc1OC (configuration not stated) | 6 | 1 | 59* | -1
CN=C1SC(C(=O)Nc2cccc(C(=O)O)c2)CC(=O)N1C (configuration not stated) | 10 | 0 | 1 | 1
Cc1ccc(C2=Nn3c(nnc3-c3ccccc3C)SC2)cc1 | 1 | 0 | 60* | 0
O=c1cc(CN2CCCCC2)c2cc(O)ccc2o1 | 6 | 0 | 1 | 0
CC(C)(C)c1ccc(C(=O)Nc2cc(C(=O)Nc3ccc(F)c(F)c3)ccc2N2CC3CC(C2)c2cccc(=O)n2C3)cc1 (configuration not stated) | 8 | 0 | -10 | 0
CCN(CC)c1nc(-c2ccc(C(C)(C)C)cc2)nc2ccccc12 | 5 | 0 | 58* | -2
O=C(O)C1Nc2c(O)cc(Cl)c([N+](=O)[O-])c2C2C=CCC12 (configuration not stated) | 108* | 0 | -6 | -1
SMILES | MITF primary | FBW7 act | TEAD-YAP inh | GPR151 ag
COc1ccc(C2CC(=O)C3=C(C2)NC(C)=C(C(=O)OC(C)C)C3c2cccc([N+](=O)[O-])c2)cc1OC (configuration not stated) | -10 | 0 | 39* | -1
CCOC(=O)c1cccc(NC(=O)Cc2ccc(C)cc2)c1 | 10 | 0 | -53 | -1
COc1cc(OC)cc(C(=O)Nc2nc3ccc([N+](=O)[O-])cc3s2)c1 | -10 | 0 | -3 | 0
CCCN1C(=O)/C(=C2/C(=O)N(C)c3ccccc32)SC1=S | 3 | 0 | 6 | 0
COc1ccccc1/C=N/NC(=O)NC12CC3CC(CC(C3)C1)C2 | 10 | 0 | 9 | -1
CC(=O)c1cccc(-c2nc(N)c3ncn(-c4ccsc4)c3n2)c1 | -7 | 0 | 56* | 0
Cc1ccc(OCC(=O)Nc2ccccc2)c(Br)c1 | 4 | 0 | 70* | 0
COc1cccc(C(=O)Nc2nc3c(s2)CCC3)c1OC | -4 | 0 | 62* | -9
O=C(CCc1nnc(-c2ccc(-c3ccccc3)cc2)o1)NCCc1cn[nH]c1 | 5 | 0 | 9 | -1
O=C(Nc1cccc(-c2nc3ccccc3s2)c1)c1cc([N+](=O)[O-])ccc1Cl | 13 | 0 | 36* | -1
CCc1ccc2nc3sc(C(=O)NCc4ccco4)c(N)c3cc2c1 | 41 | 0 | 53* | -1
C/C(CC(=O)Nc1ccc(C)cc1)=N\NC(=O)c1cccc(O)c1 | 9 | 0 | 35* | -3
O=C1CCCN1CCCNc1nc(-c2cccs2)nc2c1ncn2-c1ccsc1 | 14 | 0 | 55* | -1
COc1ccc(C(=O)c2cc([N+](=O)[O-])ccc2N2CCOCC2)cc1 | -6 | 0 | 60* | 1
COc1ccc(C)cc1-n1c(C)cc(/C=C2/C(=N)N3C=C(C)SC3=NC2=O)c1C | -7 | 0 | 51* | 0
CCOC(=O)c1cnc2c(Cl)c(Cl)ccc2c1NC1CCCCC1 | -3 | 0 | -6 | -1
Cc1ccc2c(c1)-c1c(cnn1CC(=O)N(C)c1ccc(F)cc1)CO2 | -5 | 0 | 4 | -2
O=C(CCl)NCc1c(Cl)cccc1-n1cccc1 | 4 | 0 | 35* | -1
COCCNC(=O)C(=O)NC(C)c1ccccc1 (configuration not stated) | -1 | 0 | -10 | 2
COc1ccccc1CNC(=O)c1cc2c(=O)[nH]c3ccccc3c2n1C | -3 | 4.8* | -1 | 2
Cc1cc[n+]2cc(C)n(Cc3cccc(F)c3)c2c1 | 9 | 1 | 41* | 0
Cc1nn(C)c(C)c1-c1nc(NCCCN2CCCC2=O)c2ncn(-c3ccccc3)c2n1 | -7 | 0 | 18 | 0
COCCOC(=O)C1=C(C)NC2=C(C(=O)CC(c3cccs3)C2)C1c1ccsc1 (configuration not stated) | -3 | 1 | -7 | 1
CCOc1ccc(/C=C/C(=O)Nc2cccc(OC)c2)cc1 | -9 | 0 | -6 | -9
COC(=O)[C@@H](NC(=O)CCc1nnc(CCc2ccc(OC)cc2)o1)C(C)C | 11 | 0 | -15 | -1
CNC(=O)CSc1nnc(COc2ccccc2OC)n1C | -8 | 0 | 2 | 0
COc1ccc(N2CCN(C(=O)c3ccc(CS(=O)c4ccccc4)o3)CC2)cc1 (configuration not stated) | 8 | 0 | 46* | 0
O=C(Nc1cccc(-n2cnnn2)c1)C1CCCN(Cc2ccccc2)C1 (configuration not stated) | -4 | 0 | 2 | -1
Cc1ccc(C(=O)/C=C/C=C/C=C/N(C)C)o1 | 16 | 0 | -4 | -1
O=C(Cn1ncc2c(=O)oc3ccccc3c21)N1CCN(c2cccc(Cl)c2)CC1 | 12 | 1 | 41* | -1

Compound activity: PubChem, The Scripps Research Institute Molecular Screening Center
